IEC-6 cytotox – cytotoxicity in IEC-6 intestinal epithelial cells, primary screen, cytotoxicity control for KLF5 inhibitor project, cell-based, luminescence; IEC-6 cytotoxicity, luminescence viability; inhibition, % at 5 µM; hit rate 0.78% among 290,000; in the data active = inhibition above about 22%;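 also: 0% = plate median of test compound wells and 100% = cytotoxic reference compound wells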
Ba/F3 V617F tox – reduced viability of JAK2V617F-dependent Ba/F3 cells, primary screen, JAK2V617F inhibitor project, cell-based, Ba/F3 EpoR-JAK2V617F, luminescence; inhibition, % at 5.6 µM; ATP luminescence; hit rate 1.1% among 220,000;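 active = inhibition above the campaign mean plus 3 SD over all tested compounds, cut at about 24% in these data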;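 also: cytokine-independent growth of Ba/F3 cells driven by EpoR plus mutant JAK2; 0% = DMSO-treated cells and 100% = JAK inhibitor I control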
KLF5 inh – KLF5 expression inhibitors, primary screen, DLD-1 cells, luminescence; DLD-1 KLF5 promoter-luciferase reporter; inhibition, % at 5 µM; hit rate 0.23% among 290,000;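 active = inhibition above a per-plate limit of that plate's mean compound inhibition plus 3 SD, cut at about 60% in these data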;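 also: 0% = DMSO wells and 100% = LY294002 at 200 µM; higher means less KLF5 promoter-driven luciferase light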
BaF3 tox – parental Ba/F3 cell viability inhibition, counter-screen for JAK2V617F inhibitor project, murine pro-B, CellTiter-Glo luminescence. AID 1486, 2009. inhibition, % at 5.6 µM. hit rate 1.1% among 220,000. CellTiter-Glo ATP luminescence;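 active = inhibition above a per-campaign cutoff, the mean inhibition of all tested compounds plus 3 SD, cut at about 27% in these data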;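 also: 0% = DMSO wells and 100% = JAK Inhibitor I control wells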
APP transl inh – inhibitors of APP translation via 5'UTR reporter, primary screen, APP 5'UTR luciferase, SH-SY5Y cells; AID 1285, 2008; hit rate 0.82% among 190,000; SH-SY5Y APP 5'UTR-luciferase reporter, luminescence; inhibition, % at 2 µM;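 active = inhibition above a set limit, derived from the sample mean plus 3 SD, cut at about 45% in these data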
* hit, by the source's call; · = no result given. The list is not random: actives were taken first. Their share in the collection is about 1.9%.

SMILES	IEC-6 cytotox	Ba/F3 V617F tox	KLF5 inh	BaF3 tox	APP transl inh
COc1ccc(S(=O)(=O)Nc2ncccc2C)c2ccccc12	5	·	-6	·	·
COCCN1C(=O)C(=O)/C(=C(/O)c2ccc(S(=O)(=O)N3CCOCC3)cc2)C1c1cccc(OC)c1 (stereo not given)	-4	·	-7	·	·
NC(=O)CC(NC(=O)c1cccc(Br)c1)c1ccc(N2CCN(c3ccccn3)CC2)c([N+](=O)[O-])c1 (stereo not given)	-4	·	-1	·	·
Cc1cc(C)n(-c2nc(Nc3ccccc3C(F)(F)F)nc(-n3nc(C)cc3C)n2)n1	39*	-2	11	5	42
Nc1ccc2oc(-c3cccc4ccccc34)nc2c1	10	0	-16	6	49*
C[n+]1c(/C=C/c2ccc3c(c2)OCO3)ccc2ccccc21	3	41*	-28	33*	-185
NC(=O)c1ccc(N2CCN(S(=O)(=O)c3ccccc3)CC2)c([N+](=O)[O-])c1	11	36*	-28	38*	12
CC1(C)N=C(N)NC(Nc2ccc(Br)cc2)=N1	2	9	-15	35*	-9
COc1ccc(C(C)=O)cc1COC(=O)CNC(=O)c1cc(C)cc(C)c1	4	70*	-12	38*	3
COC(=O)C1=CN(Cc2ccccc2)C=C(C(=O)OC)C1c1cc(F)ccc1F	-2	·	-13	·	·
Cc1nnc(NC(=O)CSc2nc3ccccc3o2)s1	-1	3	9	2	-10
NC1=NC(c2ccccc2)N=C(Nc2ccccc2)N1 (stereo not given)	6	20	-19	68*	·
COc1ccc(C(NC(=O)c2cccnc2)c2cc(Cl)c3cccnc3c2O)cc1OC (stereo not given)	7	1	1	5	74*
COc1ccc(/C=N/n2cnn(Cc3ccccc3Cl)c2=S)cc1	-4	-2	-22	2	80*
O=C(N/N=C/c1c(O)ccc2ccccc12)c1[nH]ncc1Br	10	31*	23	35*	72*
CCOc1ccc(N(CC(=O)Nc2ccc(C)cc2)S(=O)(=O)c2c(C)noc2C)cc1	-1	-2	-1	-1	-20
COc1nc(Cl)cn(-c2ccc(C)cc2)c1=O	0	5	2	8	7
CCOC(=O)c1sc(NC(=O)c2cccs2)cc1C	10	2	-178	5	-168
Cc1cc(C(=O)NCc2cc(F)cc3c2OCOC3)nn1C	-2	0	0	-2	·
CCOc1ccc(-c2cc(CCCC(=O)N3CCN(c4ccc(OC)cc4)CC3)no2)cc1	-2	-3	2	5	11
C#CC[N+](C)(C)CCCCCCCCCC	21	79*	28	79*	-4
Cc1nc(-c2ccccc2)cc(N2CCCC2)n1	8	-1	4	0	-1
CC(=O)Nc1ccc(NC(=O)COC(=O)c2cnccn2)cc1	-3	-1	4	2	14
O=C(C1CCCO1)N1CCN(C(=S)Nc2ccc(Cl)cc2)CC1 (stereo not given)	-4	39*	-19	30*	-3
C(=N\Nc1nc2ccccc2[nH]1)/c1cccc2cccnc12	0	91*	26	50*	·
SMILES	IEC-6 cytotox	Ba/F3 V617F tox	KLF5 inh	BaF3 tox	APP transl inh
Cc1ccc(NC(=S)N2CCN(C(=O)C3CCCO3)CC2)cc1 (stereo not given)	9	3	5	3	8
Oc1ccccc1N=Nc1ccccc1O	-3	6	61	3	83*
CCOCCc1c(O)nc(SCC(=O)N2CCOCC2)[nH]c1=O	0	·	-15	·	·
Cc1ccccc1N1C(N)=NC(N)=NC1(C)C	-4	56*	-17	57*	-4
CCOc1ccccc1NC(=O)C1CCCN(S(=O)(=O)c2c(C)[nH]c(=O)[nH]c2=O)C1 (stereo not given)	1	4	-1	6	45*
CCC(=O)NC(c1ccccc1OC)c1ccc2cccnc2c1O (stereo not given)	19	61*	35	68*	89*
CCOc1ccc(-c2cc(CCCC(=O)NCCCOC)no2)cc1	0	5	-31	7	49*
CC1CCCC(NC(=O)COC(=O)CN2C(=O)C3CCCCC3C2=O)C1C (stereo not given)	-3	-4	-13	2	66*
Nc1cc(=O)[nH]c(SCc2nc3ccccc3n2Cc2ccccc2)n1	-3	-4	-18	3	46*

Compound activity (PubChem)
